Experimental data taken from PubChem BioAssay AID1159580 (chemical genetic matrix, 2015).
Out of some 5,500 compounds screened, about 2,000 (36%) were called active. About 18% were inconclusive and are not listed. Rule as the data show it: active = normalized growth mostly below about 0.91 (no sharp cut-off); inconclusive = no clear call, values can overlap the other calls; inactive = mostly above about 0.92. Some of the results follow.

Assay: chemical genetic growth profiling, strain panel (AID 1159580);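 also: tested at 20 µM; growth read once vehicle control cultures reached saturation at 30 °C; 1 = growth at the plate median or of vehicle wells; lower values mean less growth of the strain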
Settings: S. cerevisiae deletion strains, growth OD

Measured: normalized growth

O=S(=O)(c1cc(Cl)ccc1Cl)N1CCc2ccccc2C1
inactive: locus YAR019C, strain CDC15, active compounds read low 0.98 | locus YBL105C, strain PKC1, active compounds read low 0.977 | locus YBR135W, strain CKS1, active compounds read low 0.971 | locus YBR136W, strain MEC1, active compounds read low 0.983 | locus YBR160W, strain CDC28, active compounds read low 0.982 | locus YDL017W, strain CDC7, active compounds read low 0.982 | locus YDL028C, strain MPS1, active compounds read low 0.976 | locus YDL101C, strain DUN1, active compounds read low 0.981 | locus YDL108W, strain KIN28, active compounds read low 0.98 | locus YDL132W, strain cdc53, active compounds read low 0.973 | locus YDL214C, strain PRR2, active compounds read low 1.02 | locus YDR052C, strain DBF4, active compounds read low 0.983 | locus YDR054C, strain cdc34, active compounds read low 0.977 | locus YDR226W, strain ADK1, active compounds read low 0.978 | locus YDR477W, strain SNF1, active compounds read low 1.02 | locus YER123W, strain YCK3, active compounds read low 1 | locus YER133W, strain GLC7, active compounds read low 1.02 | locus YFL009W, strain cdc4, active compounds read low 0.967 | locus YFL029C, strain CAK1, active compounds read low 0.978 | locus YFR003C, strain YPI1, active compounds read low 0.981 | locus YFR019W, strain FAB1, active compounds read low 0.99 | locus YFR028C, strain CDC14, active compounds read low 0.981 | locus YGR040W, strain KSS1, active compounds read low 1.03 | locus YGR052W, strain FMP48, active compounds read low 1.06 | locus YGR092W, strain DBF2, active compounds read low 0.994 | locus YHR030C, strain SLT2, active compounds read low 0.951 | locus YHR079C, strain IRE1, active compounds read low 0.987 | locus YHR082C, strain KSP1, active compounds read low 1.15 | locus YHR205W, strain SCH9, active compounds read low 0.912 | locus YIL147C, strain SLN1, active compounds read low 0.975 | locus YJL095W, strain BCK1, active compounds read low 0.96 | locus YJL128C, strain PBS2, active compounds read low 0.925 | locus YJL157C, strain FAR1, active compounds read low 1.01 | locus YJR016C, strain ILV3, active compounds read low 0.985 | locus YJR066W, strain TOR1 (second series), active compounds read low 1.02 | locus YJR066W, strain TOR1, active compounds read low 1.11 | locus YKL048C, strain ELM1, active compounds read low 1 | locus YKL067W, strain YNK1, active compounds read low 1 | locus YKL101W, strain HSL1, active compounds read low 0.994 | locus YKL193C, strain SDS22, active compounds read low 0.971 | locus YKL203C, strain TOR2, active compounds read low 1.08 | locus YLR113W, strain HOG1, active compounds read low 0.953 | locus YLR133W, strain CKI1, active compounds read low 1 | locus YLR403W, strain SFP1, active compounds read low 0.964 | locus YML070W, strain DAK1, active compounds read low 1.02 | locus YMR001C, strain CDC5, active compounds read low 0.98 | locus YMR205C, strain PFK2 (second series), active compounds read low 0.995 | locus YMR277W, strain FCP1, active compounds read low 0.982 | locus YNL006W, strain LST8, active compounds read low 0.984 | locus YNL020C, strain ARK1, active compounds read low 1.01 | locus YNL161W, strain CBK1, active compounds read low 0.981 | locus YNL183C, strain NPR1, active compounds read low 1.14 | locus YNL207W, strain RIO2, active compounds read low 0.98 | locus YNL222W, strain SSU72, active compounds read low 0.983 | locus YNL307C, strain MCK1 (second series), active compounds read low 0.999 | locus YOL078W, strain AVO1, active compounds read low 0.975 | locus YOL136C, strain PFK27, active compounds read low 1 | locus YOR061W, strain CKA2, active compounds read low 0.99 | locus YOR119C, strain RIO1, active compounds read low 1.08 | locus YOR231W, strain MKK1, active compounds read low 1.06 | locus YOR329C, strain SCD5, active compounds read low 0.985 | locus YPL031C, strain PHO85, active compounds read low 1.01 | locus YPL153C, strain RAD53, active compounds read low 1.01 | locus YPL204W, strain HRR25, active compounds read low 1.02 | locus YPL209C, strain IPL1, active compounds read low 0.979 | locus YPL256C, strain CLN2, active compounds read low 0.987 | locus YPR025C, strain CCL1, active compounds read low 0.977 | locus YPR106W, strain ISR1, active compounds read low 0.986 | locus YPR111W, strain DBF20, active compounds read low 0.978 | strain NNK1, active compounds read low 0.983 | strain TSCII, active compounds read low 0.985
